Compound activity as filed in PubChem BioAssay.
In the library only some 2.3% were active in any assay of this set; here they are far more common.
IDE act: activators of human insulin-degrading enzyme in cells; P14735; HEK cells, FAbeta-B cleavage, fluorescence polarization; 0% vehicle, 100% cell-free pure enzyme wells; activation, % at 5.96 µM; hit rate 0.073% among 340,000; AID 493087;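 active = activation above the mean of all tested compounds plus 3 SD, set per screening campaign, cut at about 17% in these data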
Calb FLC: C. albicans growth modulation with fluconazole | growth inhibition, % (concentration not given with the values) | hit rate 0.57% among 300,000 | C. albicans CaCi-2 (fluconazole-resistant clinical isolate) + fluconazole, Alamar Blue growth, 48 h | AID 1979;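 active = growth inhibition above about 58% in most replicates, limit read from the data, passing the limit was not always enough; inconclusive = exactly half the replicates above a set limit; inactive = most replicates below a set limit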;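 note: all wells also contain fluconazole at 8 µg/ml as a sub-toxic cotreatment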
IDE cell inh: cellular human IDE inhibition; HEK cells, FAbetaB cleavage, fluorescence polarization; inhibition, % at 5.59 µM; hit rate 0.41% among 320,000; AID 434962;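 active = percent inhibition above the average of all tested compounds plus 3 SD, set per screening campaign, cut at about 16% in these data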;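 note: IDE supplied by intact live HEK cells; FP after avidin binding of uncleaved biotin substrate so inhibition keeps polarization high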
TPT1 inh: inhibitors of Candida albicans tRNA 2'-phosphotransferase TPT1; recombinant caTPT1, FP RNA substrate dephosphorylation; hit rate 0.81% among 300,000; inhibition, % at 5 µM;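 active = inhibition above the mean of all tested compounds plus 3 SD, set per screening campaign, cut at about 24% in these data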
Rin1-Abl PPI inh: inhibitors of human Rin1-Abl protein interaction | P00519+Q13671 | TR-FRET Rin1/Abl binding, biochemical | inhibition, % at 7.35 µM | hit rate 0.4% among 360,000; in the data active = inhibition above about 5%, passing the limit was not always enough
Rpn11 block: blocks the human proteasome subunit Rpn11. AID 588493. human 26S proteasome, Ub4-pepOG fluorescence polarization; 20S core pre-blocked with epoxomicin. inhibition, % at 20 µM. hit rate 0.59% among 360,000. O00487;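 active = inhibition at 20 µM, scaled to each plate's controls, above about 33%, limit read from the data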
Target sequence (O00487 whole entry, looked up): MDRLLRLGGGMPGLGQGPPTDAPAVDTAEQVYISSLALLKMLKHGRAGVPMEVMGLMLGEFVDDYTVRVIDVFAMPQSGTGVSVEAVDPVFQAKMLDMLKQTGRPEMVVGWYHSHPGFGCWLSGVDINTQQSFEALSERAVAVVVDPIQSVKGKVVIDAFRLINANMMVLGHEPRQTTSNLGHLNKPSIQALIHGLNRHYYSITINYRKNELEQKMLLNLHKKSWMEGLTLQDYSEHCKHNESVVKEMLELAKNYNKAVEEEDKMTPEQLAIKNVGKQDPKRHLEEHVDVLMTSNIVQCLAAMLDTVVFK
Rin1 Abl conf: Rin1-Abl interaction inhibition confirmation | TR-FRET Rin1-Abl binding, purified proteins | shares compounds with Rin1-Abl PPI inh | inhibition, % at 7.35 µM | hit rate 49% among 1,300
GFP quench: counter-screen for Rin1-Abl inhibitors: GFP fluorescence quenchers; shares compounds with Rin1-Abl PPI inh; inhibition, % at 6.75 µM; AID 602125; inhibitors/quenchers counterscreen; hit rate 8.5% among 1,300;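 note: ABL1-eGFP fusion protein alone without its partner RIN1-SBP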
GFP quench DR: GFP fluorescence interference dose response. shares compounds with Rin1-Abl PPI inh. GFP fluorescence interference/quenching counterscreen. IC50, µM. 230 tested, under 10 active; call rule not given here;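 note: ABL1-eGFP fusion protein alone without its RIN1 binding partner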
A number is an active result; - = inactive; ? = inconclusive; . = no result given. Cut-off read from the data, not from the text of the source, unless noted: active = inhibition above about 6.5%; inactive = the rest.

SMILES	IDE act	Calb FLC	IDE cell inh	TPT1 inh	Rin1-Abl PPI inh	Rpn11 block	Rin1 Abl conf	GFP quench	others
O=C(O)c1ccccc1-c1ccc(/C=C/c2cc(C(F)(F)F)[nH]c(=O)n2)o1	-	-	.	.	-	.	.	.
CSc1cccc(NC(=O)C(=O)NCc2ccccc2)c1	.	-	-	-	-	-	.	.
N#CC12CCCCC1CC1CCCCC1(C#N)N2Cc1cccnc1 (stereo not drawn)	-	-	-	-	53	-	92	-	GFP quench DR=-
Cc1ccc(C(=O)NCCc2nnc3ccc(SCC(=O)N4CCCC4)nn23)cc1	-	-	-	-	15	-	11	-
CCN(CC)C(=O)CSc1nc(-c2ccco2)cc(C(F)(F)F)c1C#N	-	-	-	-	-	-	.	.
O=C1c2ccccc2C(=O)C1c1ccnc2ccccc12	-	-	-	-	-	-	.	.
O=c1c(OC2OC(CO)C(O)C(O)C2O)c(-c2ccc(O)c(O)c2)oc2cc(O)cc(O)c12 (stereo not drawn)	-	-	-	-	16	-	15	-
O=c1[nH]c(/C=C\c2ccc(O)c(O)c2)nc(O)c1[N+](=O)[O-]	-	-	.	.	8.3	-	8.2	-
O=C(O)CCCCCN1C(=O)CCC1=O	-	-	-	-	-	-	.	.
CC1Cc2ccccc2N1C(=O)COC(=O)/C=C/c1cccc(F)c1 (stereo not drawn)	-	.	-	.	12.4	-	-	-
Cc1c(S(=O)(=O)N2CCN(C(=O)c3ccco3)CC2)c(=O)n(C)c(=O)n1C	-	-	-	-	8.2	-	-	-
C#CCOCCOCCOCCNc1nc(N2CCN(C(=O)CCCCCCCCCCNC(=O)Cn3cc(C[C@@H](C)O)nn3)CC2)nc(N2CCN(C(=O)CCCCCCCCCCNC(=O)[C@@H](CCSC)n3cc(CCO)nn3)CC2)n1	-	.	-	-	17	-	16	-
Cc1ccc(NC(=O)CN2C(=O)N/C(=C/c3cccn3-c3ccc(C(=O)O)cc3)C2=O)cc1	-	.	-	-	9.7	.	9.0	9.9
Cc1ccc([C@H]2C[C@H](n3cc(-c4ccc(F)cc4)nn3)[C@@H](O)CN2C(=O)C2CCCCC2)cc1	.	.	.	.	-	-	.	.
S=C(NCCCN1CCOCC1)N1CCN(c2ccccc2)CC1	-	-	-	-	-	-	.	.
CN=c1scc(C)n1/N=C/c1ccc(O)c(O)c1O	-	-	-	-	35.7	-	20.9	20.4
CN(CC(=O)Nc1ccc(C#N)cc1)Cc1ccc(Cl)c(Cl)c1	-	-	-	-	6.1	-	-	-
COc1cc(NC(=O)c2cc(-c3ccc4c(c3)OCO4)on2)cc(OC)c1OC	-	-	-	-	12	-	-	-
COc1ccccc1/C=N\NC(=O)c1c(C)nc2ccc(Cl)cn12	-	-	.	.	-	-	.	.
COc1ccc(/C=N\NC(=O)c2cc(O)c(O)c(O)c2)cc1CN1CCN(c2ccc(F)cc2)CC1	-	98.6	-	-	52.6	-	49.5	11.4
CCCOC(=O)c1ccc(NC(=O)CCC(=O)OCC)cc1	-	-	-	-	10	-	14	-
C#CCOCCOCCOCCNc1nc(N2CCN(C(=O)C(Cc3ccc(O)cc3)n3cc(C(N)C(C)CC)nn3)CC2)nc(N2CCN(C(=O)C(Cc3ccc(O)cc3)n3cc(C(N)C(C)CC)nn3)CC2)n1 (stereo not drawn)	-	-	-	-	-	-	.	.
CCN(CC)c1ccc(C(=C2C=CC(=[N+](CC)CC)C=C2)c2ccc(N(CC)CC)cc2)cc1	-	.	.	.	19	-	17	52
COc1cccc2cc(-c3nc4ccccc4o3)c(=O)oc12	-	-	-	-	-	-	.	.
CN(C)Cc1cc(C(C)(C)C)cc(C(C)(C)C)c1O	-	-	-	-	-	-	.	.
SMILES	IDE act	Calb FLC	IDE cell inh	TPT1 inh	Rin1-Abl PPI inh	Rpn11 block	Rin1 Abl conf	GFP quench	others
O=C(N/N=C/c1ccccc1C(F)(F)F)c1ccc2nc[nH]c2c1	-	-	-	-	-	-	.	.
CCC(=O)NC(c1cc(Cl)c2cccnc2c1O)C1CC1 (stereo not drawn)	-	.	-	.	-	-	.	.
COc1ccc(/C=N\NC(=O)c2cc(O)c(O)c(O)c2)cc1COc1ccc(C(=O)OCC(C)C)cc1	-	-	-	-	15.3	-	10.9	-
CCOC(=O)C1(CC2CC2)CCN(Cc2cn[nH]c2-c2ccccc2)CC1	-	-	-	-	-	-	.	.
CCN(CC)Cc1oc(CO)cc(=O)c1O	-	-	-	-	26	-	11	-
O=C1CC(c2ccc(O)c(O)c2)Oc2c1ccc(O)c2O (stereo not drawn)	-	.	-	-	49	.	46	25
COC(=O)Cc1cn(-c2ncc(C(F)(F)F)cc2Cl)c2ccccc12	-	-	-	-	-	-	.	.
OCC1(CCOc2ccccc2)CCN(Cc2ccncc2)CC1	-	-	-	-	12.3	-	12.3	-
COc1ccc(-c2nc(CS(=O)CC(=O)NCCN3CCCCC3C)c(C)o2)cc1OC (stereo not drawn)	-	-	-	-	-	-	.	.
CC(=O)Nc1sc2c(c1C#N)CCN(Cc1ccccc1)C2	-	-	-	-	-	-	.	.
O=C(CSc1nnc(COc2ccc(Cl)cc2)o1)Nc1nccs1	.	.	.	.	-	-	.	.
O=C(N/N=C/c1ccc([N+](=O)[O-])cc1)c1cccnc1	-	-	-	-	-	-	.	.
CCN(CC)c1ccc(N=Cc2ccccc2[N+](=O)[O-])cc1	-	-	-	-	-	-	.	.
O=C(Nc1cccc(C(F)(F)F)c1)c1cccnc1NCCO	-	-	-	-	6.9	-	-	-
C[C@H](CO)N1C[C@H](C)[C@@H](CN(C)Cc2ccc(-c3ccccc3)cc2)Oc2c(NS(=O)(=O)c3cccs3)cccc2C1=O	-	.	-	.	16	-	16	-
CCC(C)c1ccc(S(=O)(=O)N2CC(=O)Nc3ccccc32)cc1 (stereo not drawn)	-	-	-	-	5.8	-	-	-
CCOC(=O)CCCCC(=O)c1[nH]c(=O)[nH]c1CSc1nc(C)cc(C)n1	-	-	-	-	68	-	71	-	GFP quench DR=-
COc1ccc(NS(=O)(=O)c2ccc(OC)c(OC)c2)cc1OC	-	-	-	-	-	-	.	.
CC1=C(C(=O)N2CCOCC2)CC(CC(=O)NCc2ccco2)C(=O)N1CCC1=CCCCC1 (stereo not drawn)	.	.	.	.	-	-	.	.
Cc1[nH]n(-c2ccccc2)c(=O)c1C(C[N+](=O)[O-])c1ccc(Br)cc1 (stereo not drawn)	-	-	-	-	34	-	-	-
